Compound activity as filed in PubChem BioAssay.
SARS PLP yeast – inhibitors of SARS-CoV papain-like protease in yeast. S. cerevisiae expressing SARS-CoV PLpro, growth rescue. Potency, µM (doses to about 32.9 µM), for the others: at the highest dose activity, positive = growth rescue, hits mostly activators. 330,000 compounds, 0.19% hits; further: potency means the concentration at half of the fitted maximal effect; 0% is about no effect; nearly all actives have a fitted effect of over 55% in size
Pf growth 48h – P. falciparum growth inhibition at 48 hours (one generation); P. falciparum luciferase growth in erythrocytes, 48 h; 310,000 compounds, 5.9% hits; Potency, µM (highest dose often 28.7 µM), without a hit: top-dose activity change, negative = inhibition, usual class: inhibitors; AID 504832; active means well fitted inhibition curve with a large enough effect; inconclusive means small, poorly fitted or top-dose-only effect, or another doubt; inactive means no such curve, though single readings can be large or run the other way; further: potency means the concentration at half of the fitted maximal effect; on the % scale 0 is the no-effect control and ±100 the full control effect
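First compound was added to culture medium, then infected red cells at 0.1% parasitemia and 2% hematocrit (final). After incubation at 37 C under 5% CO2, luciferase detection reagent was dispensed and light output recorded.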
Pf growth 96h – P. falciparum growth inhibition at 96 hours; 320,000 compounds, 6.9% hits; Potency, µM (highest dose often 28.7 µM), inactives show at the highest dose activity change, negative = inhibition, usual class: inhibitors; P. falciparum luciferase reporter growth, 96 h; AID 504834; active means well fitted inhibition curve with a large enough effect; inconclusive means small, poorly fitted or top-dose-only effect, or another doubt; inactive means no such curve, though single readings can be large or run the other way; further: potency means the concentration at half of the fitted maximal effect; on the % scale 0 is the no-effect control and ±100 the full control effect
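Compounds incubated with erythrocytes infected by luciferase-expressing P. falciparum (2% hematocrit, 0.05% parasitemia final) for 96 hours, 37 C in 5% CO2. Growth inhibition scored as decreased luciferase luminescence.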
Shiga inhibitor – inhibitors of Shiga toxin in Vero cells; Vero cells, Shiga toxin protein synthesis inhibition reporter; inhibition, % at 38.7 µM; AID 2315; 290,000 compounds, 9.2% hits; in the data active means inhibition mostly above about 28%, no sharp cut-off; inactive means mostly below about 43%; further: 0% is about no effect
NS1 function inh – influenza NS1 inhibition | Potency, µM (titrated, usually from 46.1 µM), for inactives: top-dose activity, positive = more growth | 270,000 compounds, 0.4% hits; further: potency means the concentration at half of the fitted maximal effect; actives are rising curves; nearly all actives have a fitted effect of over 50% in size
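S. cerevisiae expressing influenza A NS1, grown in glucose, washed, then diluted 1:100 into pH 6.0 -URA galactose medium with 23 nl compound. Growth recovery read as OD600; NS1-free strain serves as control.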
Cycloheximide cs – affects cycloheximide protein synthesis inhibition readout, counter-screen; 300,000 compounds, 12% hits; AID 2314; cell reporter, cycloheximide protein synthesis inhibition counterscreen; max response, %; in the data active means max response mostly above about 13%, no sharp cut-off; inactive means mostly below about 14%; further: read at 38.3 µM for the half of the compounds with a filed dose; 0% is about no effect
Starred values were filed as active, the others as inactive; [ ] = dose if it differs, or a comment. Compounds with a hit are over-represented: about 21% of the library has one in this group of screens. Unless noted, the call rests on the fitted dose curve.

Screening O=C(NN=C1CCCCCC1)c1ccc(Cl)s1 returned SARS PLP yeast -4%, Pf growth 48h 40%, Pf growth 96h -21%, Shiga inhibitor 12, NS1 function inh -5% and Cycloheximide cs 10.
CN1C(=O)[C@H]2[C@@H](/C=C/c3ccccc3)N3C(=O)CN(Cc4ccc(-c5ccccc5)cc4)C(=O)[C@@]3(Cc3ccccc3)[C@H]2C1=O was read as SARS PLP yeast -4%, Pf growth 48h inconclusive, Pf growth 96h inconclusive, Shiga inhibitor 1, NS1 function inh inconclusive and Cycloheximide cs -2.
`CN(Cc1c(F)cccc1Cl)C(=O)c1ccc(NC(=O)CC2SC(N3CCCC3)=NC2=O)cc1` (configuration not stated) gave SARS PLP yeast -4%, Pf growth 48h 10µM* and Pf growth 96h inconclusive.
O=C(Cc1c[nH]c2ccccc12)NCc1ccc(Cl)cc1Cl was read as SARS PLP yeast -18%, Pf growth 48h 22%, Pf growth 96h 33%, Shiga inhibitor 45*, NS1 function inh -23% and Cycloheximide cs 12.
For Cc1ccc(NC(=O)CNC(=O)c2cccs2)c(O)c1 the results were SARS PLP yeast 2%, Pf growth 48h 45% and Pf growth 96h inconclusive.
For Cn1/c(=N/N=C/c2ccc(N3CCOCC3)cc2)sc2ccccc21 the results were SARS PLP yeast -1%, Pf growth 48h 41%, Pf growth 96h 85%, Shiga inhibitor 71* and Cycloheximide cs 37*.
COc1ccc(N2CC(C(=O)NNC(=O)c3ccc(Br)cc3)CC2=O)c(OC)c1 (configuration not stated) was read as Pf growth 48h 0% and Pf growth 96h -1%.
Screening Cc1cc2c(cc1C)CSC(c1ccc(O)cc1)SC2 returned SARS PLP yeast -6%, Pf growth 48h 72%, Pf growth 96h 1%, Shiga inhibitor 1, NS1 function inh -11% and Cycloheximide cs 3.
For O=C(CC1CC2CCC1C2)Nc1nc(-c2ccccn2)cs1 (configuration not stated) the results were SARS PLP yeast -15%, Pf growth 48h 2.6µM*, Pf growth 96h 4.7µM*, Shiga inhibitor 78*, NS1 function inh 1% and Cycloheximide cs 46*.
CC[C@H](C)Cc1cn([C@@H](CCCN=C(N)N)C(=O)NCCCCCCCCCCC(=O)N2CCNCC2)nn1 was read as SARS PLP yeast 6%, Pf growth 48h 4.7µM* and Pf growth 96h inconclusive.
For Cc1c(NC(=O)C2CCCCC2)cc(C(=O)N2CCOCC2)cc1[N+](=O)[O-] the results were SARS PLP yeast 4%, Pf growth 48h 14%, Pf growth 96h inconclusive, Shiga inhibitor 13 and Cycloheximide cs -2.
Screening OCCNCc1cccc(OCc2ccc(Cl)cc2)c1 returned SARS PLP yeast 0%, Pf growth 48h inconclusive, Pf growth 96h 8%, Shiga inhibitor 25, NS1 function inh 0% and Cycloheximide cs 7.
`CCc1nc(SCC(=O)N2CCC(C)CC2)c2c(=O)n(C)c(=O)n(C)c2n1` gave SARS PLP yeast 8%, Pf growth 48h inconclusive, Pf growth 96h inconclusive, Shiga inhibitor -3, NS1 function inh -39% and Cycloheximide cs -2.
`C=CCN1C(=O)C(=O)N(Cc2nc3ccccc3s2)C1=O` gave SARS PLP yeast -1%, Pf growth 48h 200%, Pf growth 96h 241%, Shiga inhibitor 77*, NS1 function inh 5% and Cycloheximide cs 34*.
Screening Cc1ccc(C(=O)NCC(=O)N2CCCCCCC2)cc1 returned SARS PLP yeast -12%, Pf growth 48h inconclusive and Pf growth 96h 18%.
For COC(=O)c1ccc(NC(=O)c2cn(-c3cccc(C)n3)cn2)cc1 the results were SARS PLP yeast -4%, Pf growth 48h 79%, Pf growth 96h 127%, Shiga inhibitor -3, NS1 function inh -1% and Cycloheximide cs 1.
CC(NC(=O)c1ccc(-c2cc(C(F)(F)F)ccc2Cl)o1)c1ccccc1 (configuration not stated) was read as SARS PLP yeast 1%, Pf growth 48h inconclusive, Shiga inhibitor 12, NS1 function inh -1% and Cycloheximide cs 0.
COc1ccc(OC)c(-n2c(C)cc(C=O)c2C)c1 was read as SARS PLP yeast 0%, Pf growth 48h -48%[1.15 µM], Pf growth 96h inconclusive, Shiga inhibitor 1, NS1 function inh -2% and Cycloheximide cs -4.
For CNc1nnc(-c2cccc(N(C)C)c2)s1 the results were SARS PLP yeast -10%, Pf growth 48h 148%, Pf growth 96h 3%, Shiga inhibitor 122*, NS1 function inh -11% and Cycloheximide cs 46*.
CN(C)S(=O)(=O)N(CC(=O)Nc1ccccc1C(F)(F)F)c1ccccc1 was read as SARS PLP yeast 1%, Pf growth 48h inconclusive, Pf growth 96h inconclusive, Shiga inhibitor 24, NS1 function inh -2% and Cycloheximide cs 2.
For CCCn1c(SCC(=O)N2CCN(S(=O)(=O)c3ccc(Cl)cc3)CC2)n[nH]c1=O the results were SARS PLP yeast 1%, Pf growth 48h 10µM*, Pf growth 96h inconclusive, Shiga inhibitor -8, NS1 function inh -4% and Cycloheximide cs 2.
O=C(Cc1ccccc1)Nc1ccc(N2CCOCC2)cc1N1CCOCC1 was read as SARS PLP yeast -3%, Pf growth 48h -13%, Pf growth 96h 2%, Shiga inhibitor -5, NS1 function inh -4% and Cycloheximide cs -1.
COc1ccc(-n2ncc(C(C)NS(=O)(=O)c3cccs3)c2C)cc1 (configuration not stated) was read as SARS PLP yeast 9%, Pf growth 48h inconclusive, Pf growth 96h 23%, Shiga inhibitor 2, NS1 function inh 2% and Cycloheximide cs 15.
Screening C[C@H](N)C(=O)N[C@@H](CO)C(=O)N[C@H](C(=O)N[C@H](C(=O)N[C@H](C(=O)N[C@@H](CC(N)=O)C(=O)N[C@@H](Cc1ccc(O)cc1)C(=O)N[C@H](C(=O)O)[C@@H](C)O)[C@@H](C)O)[C@@H](C)O)[C@@H](C)O returned Shiga inhibitor -16 and Cycloheximide cs -5.
